From PubChem BioAssay

test system: Human papillomavirus type 1a E7 protein (residues 1-88); experiment: HPV1a E7 small-molecule binders, primary screen, biochemical, small-molecule microarray, residues 1-88, 635 nm (AID 1129); settings: small-molecule microarray binding, fluorescence 635 nm; higher = more signal

| Compound | composite z-score |
| --- | --- |
| O=C1[C@H]2[C@H]3[C@H](O)[C@H](O)CC(=NOC[C@@H](O)COCc4ccco4)[C@@H]3CC[C@H]2C(=O)N1C[C@@H]1CCCO1 | -0.12 |
| CC(C)=NOC[C@@H](C)[C@H](OCc1ccccc1)C(C)C | -1.56 |
| C=CC[C@@H]1C=C[C@H](ON=C(C)CCN2CCc3nc(-c4ccccc4)c(-c4ccccc4)cc3C2)[C@@H](CO)O1 | 0.876 |
| CC(=O)OC[C@H]1OC(ON=CC[C@@H]2C=C[C@H](OC(C)=O)[C@@H](COC(C)=O)O2)[C@H](OC(C)=O)[C@@H](OC(C)=O)[C@@H]1OC(C)=O (some centres undefined) | 0.268 |
| CON=CC[C@@H]1C=C[C@H](OC(C)=O)[C@@H](COC(C)=O)O1 | -0.534 |
| COC(=O)CC=C[C@@H](C)[C@@H](C=NO[C@@H]1O[C@H](COC(C)=O)[C@@H](OC(C)=O)[C@H](OC(C)=O)[C@H]1OC(C)=O)OC | 0.036 |
| COC(=O)CC=C[C@@H](C)[C@@H](C=NO[C@H](C)c1cn([C@H](CO)Cc2ccccc2)nn1)NS(=O)(=O)c1ccc(C)cc1 | 0.611 |
| CCOC(=O)[C@H](CC(C)C)NC(=O)CCC1CC(OC(=O)NCc2cccc3ccccc23)CC2(CCCC(COC(=O)NCC3CCCCC3)O2)O1 (some centres undefined) | 1.13 |
| COc1cccc([C@H]2Oc3ccc(OC)cc3C(=NO[C@H](C)c3cn([C@H](CO)Cc4ccccc4)nn3)[C@@H]2O)c1 | -0.323 |
| CCOC(=O)[C@H](Cc1ccccc1)NC(=O)CCC1CC(OC(=O)NCCc2ccc(F)cc2)CC2(CCCC(COC(=O)NCCCN3CCCC3=O)O2)O1 (some centres undefined) | 0.902 |
| COC(=O)[C@H](C)NC(=O)CCC1CC(OC(=O)NCCc2ccc(F)cc2)CC2(CCCC(COC(=O)NCCC(C)C)O2)O1 (some centres undefined) | 0.168 |
| O=C1C=C[C@@H](O)[C@@H]2[C@@H]3C(=O)N(c4ccc(F)cc4F)C(=O)[C@@H]3CC[C@@H]12 | 0.437 |
| CCOC(=O)[C@H](CC(C)C)NC(=O)CCC1CC(OC(=O)NCc2cccc3ccccc23)CC2(CCCC(COC(=O)NCCCN3CCCC3=O)O2)O1 (some centres undefined) | 1.06 |
| CCOC(=O)[C@H](CC(C)C)NC(=O)CCC1CC(OC(=O)NCc2cccc3ccccc23)CC2(CCCC(COC(=O)NCCc3ccc(Cl)cc3)O2)O1 (some centres undefined) | 0.484 |
| CO[C@H]1COC(=O)CC=C[C@@H](C)[C@H](NS(=O)(=O)c2ccc(C)cc2)COC(=O)CCC[C@@H]1C | -0.21 |
| CC(=O)OC[C@H]1O[C@@H](ON=C(C)CCN2CCCc3nc(C)c(C)cc32)[C@H](OC(C)=O)[C@@H](OC(C)=O)[C@@H]1OC(C)=O | 1.15 |
| CCOC(=O)CCN1C(=O)[C@H]2[C@H]3[C@H](O)[C@H](O)CC(=NNC(=O)OCc4ccccc4)[C@@H]3CC[C@H]2C1=O | 0.687 |
| CC=CC1=C(CO)C(=O)[C@@H]2O[C@@H]2C1=O | -0.385 |
| O=C1[C@H]2[C@H]3[C@H](O)[C@H](O)CC(=NOCc4ccccc4)[C@H]3CC[C@H]2C(=O)N1Cc1ccc2c(c1)OCO2 | 0.186 |
| COC(=O)CC=C[C@@H](C)[C@@H](C=NOCC[C@@H]1C=C[C@H](OC(C)=O)[C@@H](COC(C)=O)O1)OC | 0.34 |
| O=C(NN=C1C[C@@H](O)[C@@H](O)[C@@H]2[C@@H]3C(=O)N(Cc4ccccc4)C(=O)[C@@H]3CC[C@@H]12)OCc1ccccc1 | -0.0375 |
| CO[C@H]1COC(=O)CCC[C@@H](C)[C@H](OC)COC(=O)[C@@H]2CCCN2C(=O)CC=C[C@@H]1C | -0.779 |
| CCOC(=O)[C@H](CC(C)C)NC(=O)CCC1CC(OC(=O)NCc2ccc3c(c2)OCO3)CC2(CCCC(COC(=O)NCc3cccc(C(F)(F)F)c3)O2)O1 (some centres undefined) | 0.218 |
| CC(C)CON=C1C[C@@H](O)[C@@H](O)[C@@H]2[C@@H]3C(=O)N(c4ccc(F)cc4F)C(=O)[C@@H]3CC[C@H]12 | 1.11 |
| CO[C@@H]1COC(=O)CC=C[C@@H](C)[C@@H]2C=C[C@H](O)[C@@H](COC(=O)CC=C[C@H]1C)O2 | -1.07 |
| CC(CCN1CCc2nc(-c3ccccc3)c(-c3ccccc3)cc2C1)=NOC[C@@H](O)COCc1ccco1 | 0.697 |
| C[C@H]1CC[C@H]2C(=O)O[C@H](COc3ccc(C(C)(C)C)cc3)CN2[C@@H]1c1ccc(Br)cc1 | 0.243 |
| CCC1=NOC(CCC2CC(OC(=O)NCc3cccc4c3OCO4)CC3(CCCC(COC(=O)NCCc4ccccc4OC)O3)O2)C1 (centres undefined) | 1.19 |
| C=CC[C@@H]1C=C[C@H](ON=C2[C@H]3CCn4c(=O)n(-c5ccccc5)c(=O)n4[C@H]3[C@H](O)[C@@H]3O[C@H]23)[C@@H](CO)O1 | -0.542 |
